Results reported in PubChem BioAssay (NCATS).
Values joined by “and” are separate entries in the source; they are usually repeats but may differ in a detail not shown here. Identical values can stand only once. Results filed as inconclusive are left out. Active and inactive are the calls of the source. Calls come from the whole dose curve; as a rule, active = well fitted inhibition curve with a large enough effect; inconclusive = small, poorly fitted or top-dose-only effect; inactive = flat fitted curve, though single readings scatter.

Assays:
Assay in all cases: qHTS profiling for inhibitors of Plasmodium falciparum proliferation (AID 504749); note: nearly all actives have a fitted effect of over 60% in size
Details in all cases: P. falciparum in erythrocytes, SYBR Green DNA, 72 h; series mostly up to 28.7 µM
CP201 = tested on: CP201
Summary of the method: (§1)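 In a 72 h erythrocytic culture (37 C, humidified, 5% CO2) at 2.5% hematocrit and 0.3% starting parasitemia, compounds were tested; SYBR Green I in detergent lysis buffer stained parasite DNA overnight.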

CP211 = tested on: CP211
Summary of the method: as §1

CP215 = tested on: CP215
Summary of the method: as §1

CP217 = tested on: CP217
Summary of the method: as §1

CP237 = tested on: CP237
Summary of the method: as §1

CP238 = tested on: CP238
Summary of the method: as §1

CP247 = tested on: CP247
Summary of the method: as §1

CP250 = tested on: CP250
Summary of the method: as §1

CP252 = tested on: CP252
Summary of the method: as §1

CP256 = tested on: CP256
Summary of the method: as §1

CP260 = tested on: CP260
Summary of the method: as §1

CP262 = tested on: CP262
Summary of the method: as §1

CP265 = tested on: CP265
Summary of the method: as §1

CP266 = tested on: CP266
Summary of the method: as §1

CP268 = tested on: CP268
Summary of the method: as §1

CP269 = tested on: CP269
Summary of the method: as §1

CP286 = tested on: CP286
Summary of the method: as §1

CP291 = tested on: CP291
Summary of the method: as §1

CP297 = tested on: CP297
Summary of the method: as §1

CP203 = tested on: CP203
Summary of the method: as §1

Measured: Potency
Potency is the fitted concentration of half-maximal effect.

Cc1ccc(N=CN(C)C=Nc2ccc(C)cc2C)c(C)c1
not listed: CP203
inactive: all other assays above

CC[n+]1c(-c2ccccc2)c2cc(N)ccc2c2ccc(N)cc21
active: CP201 379 nM and 1.35 µM | CP211 213 nM and 601 nM | CP215 239 nM and 953 nM | CP217 355 nM and 631 nM | CP237 158 nM and 398 nM | CP238 112 nM and 355 nM | CP247 282 nM and 631 nM | CP250 178 nM and 355 nM | CP252 100 nM and 282 nM | CP256 31.6 nM and 63.1 nM | CP260 199 nM and 398 nM | CP262 95.3 nM and 107 nM | CP265 251 nM and 794 nM | CP266 301 nM and 601 nM | CP268 107 nM and 379 nM | CP269 120 nM and 478 nM | CP286 70.8 nM and 158 nM | CP291 151 nM and 601 nM | CP297 169 nM and 478 nM

c1cc2c(c(N3CCNCC3)c1)OCCO2
not listed: CP266 | CP297
inactive: all other assays above

NC(=O)OCCCc1ccccc1
not listed: CP203
inactive: all other assays above

CCN(CC)CCOC(=O)C(C)(c1ccccc1)c1ccccc1
active: CP203 7.57 µM
inactive: CP201

C[N+]1(CCC(C(N)=O)(c2ccccc2)c2ccccc2)CCCCC1
not listed: CP203
inactive: all other assays above

c1ccc2nc(N3CCNCC3)ccc2c1
inactive: all assays above

CNC(=O)Oc1cccc2ccccc12
not listed: CP297
inactive: all other assays above

CCCCCCCCCCCC[N+](C)(C)CCOc1ccccc1
active: CP201 10.7 µM | CP211 8.49 µM | CP215 12 µM | CP217 6.31 µM | CP237 5.01 µM | CP238 7.94 µM | CP247 7.08 µM | CP250 7.94 µM | CP252 7.94 µM | CP256 5.62 µM | CP260 3.98 µM | CP262 5.36 µM | CP265 6.31 µM | CP266 15.1 µM | CP268 9.53 µM | CP269 10.7 µM | CP286 2.51 µM | CP291 8.49 µM | CP297 13.5 µM

CCC1(CC)C(=O)NC(=O)NC1=O
not listed: CP203
inactive: all other assays above

CCN(Cc1ccc(Cl)nc1)/C(=C/[N+](=O)[O-])NC
not listed: CP203
inactive: all other assays above

CC(C)NCC(O)c1ccc(N)c(C#N)c1 (stereo unspecified)
not listed: CP203
inactive: all other assays above

CCN(CC)C(C)C(=O)c1ccccc1 (stereo unspecified)
inactive: all assays above

NCc1cccnc1
not listed: CP203
inactive: all other assays above

CCOC(=O)NC(O)C(Cl)(Cl)Cl (stereo unspecified)
not listed: CP203
inactive: all other assays above

OC(c1ccccc1)(c1ccccc1)C1CCNCC1
not listed: CP203
inactive: all other assays above

NC(=O)CN1CCCC1=O
inactive: all assays above

CCNc1nc(Cl)nc(NCC)n1
not listed: CP203
inactive: all other assays above

O=c1n(Cl)c(=O)n(Cl)c(=O)n1Cl
not listed: CP203
inactive: all other assays above

CCC1(c2ccccc2)CCC(=O)NC1=O (stereo unspecified)
inactive: all assays above

CC(C)C(Br)C(=O)NC(N)=O (stereo unspecified)
not listed: CP203
inactive: all other assays above

COP(=S)(OC)Oc1ccc(Sc2ccc(OP(=S)(OC)OC)cc2)cc1
not listed: CP203
inactive: all other assays above

CC(C)[N+](C)(CCC(C(N)=O)(c1ccccc1)c1ccccc1)C(C)C
inactive: all assays above

COc1ccc(C(=O)N2CCCC2=O)cc1
not listed: CP291 | CP297
inactive: all other assays above

Cc1ncc2n1-c1ccc(Cl)cc1C(c1ccccc1F)=NC2
not listed: CP203
inactive: all other assays above
